Laboratory results reported in the supplement of paper PMC7411054.
Where a name gives a salt, the structure may show the parent alone.

What was measured:
Assay in all cases: phenotypically active (imaging signature differs from DMSO and reproducible) at any of 0.3-9 uM (binary (1 = active, 0 = inactive)); higher = active
Details in all cases: treatment time: 24 h
A549-ACTB-RAB5A = test system: A549-ACTB-RAB5A
Method in brief: (§1)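 After 24 h at 0.3, 1, 3 or 9 µM, with four wells per treatment, fifteen gene-edited A549, HepG2 and WPMY1 reporter lines carrying BFP, GFP and RFP/FusionRed were imaged live. Each well's live-cell features were expressed relative to solvent control wells. Deviation required ≥3 of 4 wells past the 95th percentile of control Euclidean distances, and reproducibility a median replicate Pearson correlation over the 95th percentile of non-replicates. Phenotypic activity rested on both.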

A549-CANX-COX4 = test system: A549-CANX-COX4
Method in brief: as §1

A549-GM130-SQSTM1 = test system: A549-GM130-SQSTM1
Method in brief: as §1

A549-TP53BP1-CLTA = test system: A549-TP53BP1-CLTA
Method in brief: as §1

A549-TUBA1B-RELA = test system: A549-TUBA1B-RELA
Method in brief: as §1

HepG2-ACTB-RAB5A = test system: HepG2-ACTB-RAB5A
Method in brief: as §1

HepG2-CANX-COX4 = test system: HepG2-CANX-COX4
Method in brief: as §1

HepG2-GM130-SQSTM1 = test system: HepG2-GM130-SQSTM1
Method in brief: as §1

HepG2-TP53BP1-CLTA = test system: HepG2-TP53BP1-CLTA
Method in brief: as §1

HepG2-TUBA1B-RELA = test system: HepG2-TUBA1B-RELA
Method in brief: as §1

WPMY1-ACTB-RAB5A = test system: WPMY1-ACTB-RAB5A
Method in brief: as §1

WPMY1-CANX-COX4 = test system: WPMY1-CANX-COX4
Method in brief: as §1

WPMY1-GM130-SQSTM1 = test system: WPMY1-GM130-SQSTM1
Method in brief: as §1

WPMY1-TP53BP1-CLTA = test system: WPMY1-TP53BP1-CLTA
Method in brief: as §1

WPMY1-TUBA1B-RELA = test system: WPMY1-TUBA1B-RELA
Method in brief: as §1

Measured: phenotypically active

COCCc1ccc(OCC(O)CNC(C)C)cc1 (stereo not given) [metoprolol]
inactive: A549-ACTB-RAB5A 0 | A549-CANX-COX4 0 | A549-GM130-SQSTM1 0 | A549-TP53BP1-CLTA 0 | A549-TUBA1B-RELA 0 | HepG2-ACTB-RAB5A 0 | HepG2-CANX-COX4 0 | HepG2-GM130-SQSTM1 0 | HepG2-TP53BP1-CLTA 0 | HepG2-TUBA1B-RELA 0 | WPMY1-ACTB-RAB5A 0 | WPMY1-CANX-COX4 0 | WPMY1-GM130-SQSTM1 0 | WPMY1-TP53BP1-CLTA 0 | WPMY1-TUBA1B-RELA 0

CC(=O)Oc1ccccc1C(=O)O [aspirin]
inactive: A549-ACTB-RAB5A 0 | A549-CANX-COX4 0 | A549-GM130-SQSTM1 0 | A549-TP53BP1-CLTA 0 | A549-TUBA1B-RELA 0 | HepG2-ACTB-RAB5A 0 | HepG2-CANX-COX4 0 | HepG2-GM130-SQSTM1 0 | HepG2-TP53BP1-CLTA 0 | HepG2-TUBA1B-RELA 0 | WPMY1-ACTB-RAB5A 0 | WPMY1-CANX-COX4 0 | WPMY1-GM130-SQSTM1 0 | WPMY1-TP53BP1-CLTA 0 | WPMY1-TUBA1B-RELA 0

C[C@H]1[C@H](C)CC[C@]2(C(=O)O[C@@H]3O[C@H](CO[C@@H]4O[C@H](CO)[C@@H](O[C@@H]5O[C@@H](C)[C@H](O)[C@@H](O)[C@H]5O)[C@H](O)[C@H]4O)[C@@H](O)[C@H](O)[C@H]3O)CC[C@]3(C)C(=CC[C@@H]4[C@@]5(C)C[C@@H](O)[C@H](O)[C@@](C)(CO)[C@@H]5CC[C@]43C)[C@H]12 [Asiaticoside]
inactive: A549-ACTB-RAB5A 0 | A549-CANX-COX4 0 | A549-GM130-SQSTM1 0 | A549-TP53BP1-CLTA 0 | A549-TUBA1B-RELA 0 | HepG2-ACTB-RAB5A 0 | HepG2-CANX-COX4 0 | HepG2-GM130-SQSTM1 0 | HepG2-TP53BP1-CLTA 0 | HepG2-TUBA1B-RELA 0 | WPMY1-ACTB-RAB5A 0 | WPMY1-CANX-COX4 0 | WPMY1-GM130-SQSTM1 0 | WPMY1-TP53BP1-CLTA 0 | WPMY1-TUBA1B-RELA 0

Nc1ncnc2c1ncn2[C@H]1O[C@@H](C(=O)N2CCN(CC(=O)Nc3cccc4c3CNC4=O)CC2)[C@H](O)[C@@H]1O
inactive: A549-ACTB-RAB5A 0 | A549-CANX-COX4 0 | A549-GM130-SQSTM1 0 | A549-TP53BP1-CLTA 0 | A549-TUBA1B-RELA 0 | HepG2-ACTB-RAB5A 0 | HepG2-CANX-COX4 0 | HepG2-GM130-SQSTM1 0 | HepG2-TP53BP1-CLTA 0 | HepG2-TUBA1B-RELA 0 | WPMY1-ACTB-RAB5A 0 | WPMY1-CANX-COX4 0 | WPMY1-GM130-SQSTM1 0 | WPMY1-TP53BP1-CLTA 0 | WPMY1-TUBA1B-RELA 0

NCC[C@H](O)C(=O)N[C@H]1C[C@@H](N)[C@H](O[C@H]2O[C@H](CN)[C@@H](O)[C@H](O)[C@H]2O)[C@@H](O)[C@@H]1O[C@H]1O[C@H](CO)[C@@H](O)[C@H](N)[C@H]1O [Amikacin hydrate]
inactive: A549-ACTB-RAB5A 0 | A549-CANX-COX4 0 | A549-GM130-SQSTM1 0 | A549-TP53BP1-CLTA 0 | A549-TUBA1B-RELA 0 | HepG2-ACTB-RAB5A 0 | HepG2-CANX-COX4 0 | HepG2-GM130-SQSTM1 0 | HepG2-TP53BP1-CLTA 0 | HepG2-TUBA1B-RELA 0 | WPMY1-ACTB-RAB5A 0 | WPMY1-CANX-COX4 0 | WPMY1-GM130-SQSTM1 0 | WPMY1-TP53BP1-CLTA 0 | WPMY1-TUBA1B-RELA 0

CCCCCCC(=O)OC1CC(C)(C)NC(C)(C)C1 [TMPH hydrochloride]
inactive: A549-ACTB-RAB5A 0 | A549-CANX-COX4 0 | A549-GM130-SQSTM1 0 | A549-TP53BP1-CLTA 0 | A549-TUBA1B-RELA 0 | HepG2-ACTB-RAB5A 0 | HepG2-CANX-COX4 0 | HepG2-GM130-SQSTM1 0 | HepG2-TP53BP1-CLTA 0 | HepG2-TUBA1B-RELA 0 | WPMY1-ACTB-RAB5A 0 | WPMY1-CANX-COX4 0 | WPMY1-GM130-SQSTM1 0 | WPMY1-TP53BP1-CLTA 0 | WPMY1-TUBA1B-RELA 0

CCOC(=O)[C@H](CCc1ccccc1)N[C@@H](C)C(=O)N1Cc2ccccc2C[C@H]1C(=O)O [quinapril]
inactive: A549-ACTB-RAB5A 0 | A549-CANX-COX4 0 | A549-GM130-SQSTM1 0 | A549-TP53BP1-CLTA 0 | A549-TUBA1B-RELA 0 | HepG2-ACTB-RAB5A 0 | HepG2-CANX-COX4 0 | HepG2-GM130-SQSTM1 0 | HepG2-TP53BP1-CLTA 0 | HepG2-TUBA1B-RELA 0 | WPMY1-ACTB-RAB5A 0 | WPMY1-CANX-COX4 0 | WPMY1-GM130-SQSTM1 0 | WPMY1-TP53BP1-CLTA 0 | WPMY1-TUBA1B-RELA 0

Cc1ccc(Cl)c(Nc2ccccc2C(=O)O)c1Cl [meclofenamic-acid]
inactive: A549-ACTB-RAB5A 0 | A549-CANX-COX4 0 | A549-GM130-SQSTM1 0 | A549-TP53BP1-CLTA 0 | A549-TUBA1B-RELA 0 | HepG2-ACTB-RAB5A 0 | HepG2-CANX-COX4 0 | HepG2-GM130-SQSTM1 0 | HepG2-TP53BP1-CLTA 0 | HepG2-TUBA1B-RELA 0 | WPMY1-ACTB-RAB5A 0 | WPMY1-CANX-COX4 0 | WPMY1-GM130-SQSTM1 0 | WPMY1-TP53BP1-CLTA 0 | WPMY1-TUBA1B-RELA 0

NCCCC(O)(P(=O)(O)O)P(=O)(O)O [alendronate]
inactive: A549-ACTB-RAB5A 0 | A549-CANX-COX4 0 | A549-GM130-SQSTM1 0 | A549-TP53BP1-CLTA 0 | A549-TUBA1B-RELA 0 | HepG2-ACTB-RAB5A 0 | HepG2-CANX-COX4 0 | HepG2-GM130-SQSTM1 0 | HepG2-TP53BP1-CLTA 0 | HepG2-TUBA1B-RELA 0 | WPMY1-ACTB-RAB5A 0 | WPMY1-CANX-COX4 0 | WPMY1-GM130-SQSTM1 0 | WPMY1-TP53BP1-CLTA 0 | WPMY1-TUBA1B-RELA 0

Nc1ncnc2c1ncn2[C@@H]1O[C@H](CO)C[C@H]1O [Cordycepin]
inactive: A549-ACTB-RAB5A 0 | A549-CANX-COX4 0 | A549-GM130-SQSTM1 0 | A549-TP53BP1-CLTA 0 | A549-TUBA1B-RELA 0 | HepG2-ACTB-RAB5A 0 | HepG2-CANX-COX4 0 | HepG2-GM130-SQSTM1 0 | HepG2-TP53BP1-CLTA 0 | HepG2-TUBA1B-RELA 0 | WPMY1-ACTB-RAB5A 0 | WPMY1-CANX-COX4 0 | WPMY1-GM130-SQSTM1 0 | WPMY1-TP53BP1-CLTA 0 | WPMY1-TUBA1B-RELA 0

CC1=CC(=O)C2=C(C)CC[C@@H]3[C@H](OC(=O)[C@H]3C)[C@@H]12 [Leucomisine]
inactive: A549-ACTB-RAB5A 0 | A549-CANX-COX4 0 | A549-GM130-SQSTM1 0 | A549-TP53BP1-CLTA 0 | A549-TUBA1B-RELA 0 | HepG2-ACTB-RAB5A 0 | HepG2-CANX-COX4 0 | HepG2-GM130-SQSTM1 0 | HepG2-TP53BP1-CLTA 0 | HepG2-TUBA1B-RELA 0 | WPMY1-ACTB-RAB5A 0 | WPMY1-CANX-COX4 0 | WPMY1-GM130-SQSTM1 0 | WPMY1-TP53BP1-CLTA 0 | WPMY1-TUBA1B-RELA 0
